For 17 molecules, outcome and AC50 results are on record in PubChem BioAssay (EPA / NIEHS).

Molecules are shown by their SMILES. Values joined by “and” are separate entries in the source; they are usually repeats but may differ in a detail not shown here. Equal entries are not always repeated. Results filed as inconclusive are left out. The source holds several records for some structures; these can differ, active in one and inactive in another. Active and inactive are the calls of the source. The calls were made as follows: active = hit-call score of the fitted dose curve at least 0.9, where 1 is the maximum; inconclusive = response in the unintended direction; inactive = score below 0.9.

Sequence of Caspase-1 (Homo sapiens) (P29466 whole entry, looked up): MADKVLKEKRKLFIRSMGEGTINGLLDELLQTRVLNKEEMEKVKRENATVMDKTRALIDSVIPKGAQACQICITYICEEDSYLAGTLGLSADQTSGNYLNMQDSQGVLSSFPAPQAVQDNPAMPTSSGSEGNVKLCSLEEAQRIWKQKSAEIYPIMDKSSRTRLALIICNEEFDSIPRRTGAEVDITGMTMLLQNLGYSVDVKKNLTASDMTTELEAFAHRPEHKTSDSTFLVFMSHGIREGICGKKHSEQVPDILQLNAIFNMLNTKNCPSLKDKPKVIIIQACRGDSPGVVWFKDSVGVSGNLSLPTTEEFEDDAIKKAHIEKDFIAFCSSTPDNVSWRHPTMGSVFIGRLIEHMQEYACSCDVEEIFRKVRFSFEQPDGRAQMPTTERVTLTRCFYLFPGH
Sequence of human Caspase 5 (CASP5), CASP5 (gene 838) (P51878 whole entry, looked up): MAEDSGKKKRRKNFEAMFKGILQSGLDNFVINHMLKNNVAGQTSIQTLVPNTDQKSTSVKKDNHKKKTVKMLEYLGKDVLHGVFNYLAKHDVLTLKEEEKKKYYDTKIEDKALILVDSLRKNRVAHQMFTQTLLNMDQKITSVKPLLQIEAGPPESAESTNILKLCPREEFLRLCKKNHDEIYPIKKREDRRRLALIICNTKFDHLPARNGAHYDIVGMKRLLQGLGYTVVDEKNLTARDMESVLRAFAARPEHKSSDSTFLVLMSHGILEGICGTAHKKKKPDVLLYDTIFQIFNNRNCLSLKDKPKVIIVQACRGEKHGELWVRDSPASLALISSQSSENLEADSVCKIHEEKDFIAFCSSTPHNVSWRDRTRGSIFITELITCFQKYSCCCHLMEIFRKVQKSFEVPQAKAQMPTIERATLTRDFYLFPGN
Sequence of Caspase-3 (Homo sapiens) (P42574 whole entry, looked up): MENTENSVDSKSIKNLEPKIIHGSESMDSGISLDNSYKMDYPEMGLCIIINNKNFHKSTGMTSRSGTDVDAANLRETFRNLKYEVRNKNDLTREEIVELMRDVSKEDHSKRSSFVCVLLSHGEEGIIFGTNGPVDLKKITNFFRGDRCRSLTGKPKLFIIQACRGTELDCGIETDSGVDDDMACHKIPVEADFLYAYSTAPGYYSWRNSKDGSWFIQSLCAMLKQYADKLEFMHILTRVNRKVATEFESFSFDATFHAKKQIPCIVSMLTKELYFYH
Sequence of human Beta-secretase (BACE), BACE1 (gene 23621) (P56817 whole entry, looked up): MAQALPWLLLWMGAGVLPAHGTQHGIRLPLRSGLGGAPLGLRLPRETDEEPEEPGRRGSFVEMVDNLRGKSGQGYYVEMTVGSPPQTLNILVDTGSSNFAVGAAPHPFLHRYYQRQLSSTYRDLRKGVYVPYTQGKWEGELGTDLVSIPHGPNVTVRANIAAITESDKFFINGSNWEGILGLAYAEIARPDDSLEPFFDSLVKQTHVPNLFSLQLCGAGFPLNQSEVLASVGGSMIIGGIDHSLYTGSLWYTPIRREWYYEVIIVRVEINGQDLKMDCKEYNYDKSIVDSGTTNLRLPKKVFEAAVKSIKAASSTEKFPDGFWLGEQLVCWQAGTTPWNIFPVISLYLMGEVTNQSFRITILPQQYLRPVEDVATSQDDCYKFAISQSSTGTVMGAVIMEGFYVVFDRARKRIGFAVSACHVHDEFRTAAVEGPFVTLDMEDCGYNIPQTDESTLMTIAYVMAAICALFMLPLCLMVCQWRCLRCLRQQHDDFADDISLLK
Sequence of human AKT serine/threonine Kinase 1 (AKT1), AKT1 (gene 207) (P31749 whole entry, looked up): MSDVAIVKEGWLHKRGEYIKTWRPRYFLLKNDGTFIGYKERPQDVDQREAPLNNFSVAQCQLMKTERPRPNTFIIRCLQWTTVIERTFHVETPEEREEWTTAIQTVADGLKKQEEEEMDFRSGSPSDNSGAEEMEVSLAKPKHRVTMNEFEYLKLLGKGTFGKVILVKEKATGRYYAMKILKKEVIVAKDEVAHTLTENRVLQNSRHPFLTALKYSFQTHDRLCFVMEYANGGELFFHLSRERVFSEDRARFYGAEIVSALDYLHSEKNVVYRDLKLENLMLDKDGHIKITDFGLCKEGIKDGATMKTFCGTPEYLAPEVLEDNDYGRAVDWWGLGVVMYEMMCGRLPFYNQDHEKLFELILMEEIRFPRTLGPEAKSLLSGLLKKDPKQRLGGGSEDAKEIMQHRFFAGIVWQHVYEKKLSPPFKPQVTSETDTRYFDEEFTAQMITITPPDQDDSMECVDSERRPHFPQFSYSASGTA
Sequence of human Acid Phosphatase 1 (ACP1), ACP1 (gene 52) (P24666 whole entry, looked up): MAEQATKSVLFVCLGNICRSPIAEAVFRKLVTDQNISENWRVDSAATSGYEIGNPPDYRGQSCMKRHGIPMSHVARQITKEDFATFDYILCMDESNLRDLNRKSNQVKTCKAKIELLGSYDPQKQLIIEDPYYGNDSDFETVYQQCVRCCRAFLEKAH

The first assay concerns the target Caspase-1 (Homo sapiens) (UniProt P29466). Nature of the assay: NVS_ENZ_hCASP1: NovaScreen (NVS) Enzymatic Assay for human Caspase 1 (CASP1) (AID 2283132). In a few lines:
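Compounds were first tested in duplicate at 25 uM, with follow-up concentration series up to 50 uM. The bacterially expressed enzyme was read by fluorescence at 1 h post-dosing. Signal loss versus DMSO baseline indicates reduced enzyme activity.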
Consider `CN1CSC(=S)N(C)C1`, for which the result was inactive.
Regarding `CC1(C)C(C=C(Cl)Cl)C1C(=O)OC(C#N)c1ccc(F)c(Oc2ccccc2)c1` (centres undefined), the result was inactive.
`O=S(=O)(O)C(F)(F)C(F)(F)C(F)(F)C(F)(F)C(F)(F)C(F)(F)C(F)(F)C(F)(F)F`: the call was inactive.
As to `O=C(O)C(F)(F)C(F)(F)C(F)(F)C(F)(F)C(F)(F)C(F)(F)C(F)(F)F`, the call was inactive.

A further assay concerns the target human Acid Phosphatase 1 (ACP1), ACP1 (gene 52) (UniProt P24666). Briefly: NVS_ENZ_hACP1: NovaScreen (NVS) Enzymatic Assay for human Acid Phosphatase 1 (ACP1) (AID 2283136). Put shortly: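 Cell-free fluorescence read-out of phosphatase activity, substrate and product separated by mobility shift, taken 1.5 h after compound addition; protein produced in Sf9. Single 25 uM duplicate screen, followed by concentration series for actives, scored as signal loss relative to DMSO.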
With `Oc1cc(Cl)ccc1Oc1ccc(Cl)cc1Cl`, the call was inactive.
Consider `C#CCN1C(=O)COc2cc(F)c(N3C(=O)C4=C(CCCC4)C3=O)cc21`, for which the result was inactive.
By AC50 is commonly meant the concentration at which the activity in the assay is half-maximal. For `O=S(=O)(O)C(F)(F)C(F)(F)C(F)(F)C(F)(F)C(F)(F)C(F)(F)C(F)(F)C(F)(F)F`, the AC50 is 24.7 µM (active).
As for `O=C(O)C(F)(F)C(F)(F)C(F)(F)C(F)(F)C(F)(F)C(F)(F)C(F)(F)F`, the molecule was classed as inactive.
With `CC(C)(C)C(O)C(Oc1ccc(Cl)cc1)n1cncn1` (centres undefined), the result was inactive.

A further assay has as its target human Caspase 5 (CASP5), CASP5 (gene 838) (UniProt P51878). Nature of the assay: NVS_ENZ_hCASP5: NovaScreen (NVS) Enzymatic Assay for human Caspase 5 (CASP5) (AID 2283137). Put shortly:
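Fluorescent substrate readout of CASP5 activity (loss-of-signal), measured 2 h post-dose. Protein expressed in E. coli. Primary screen duplicate at 25 uM; actives meeting threshold (e.g., 30% inhibition) rerun singleton, max 50 uM.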
`Oc1ccc(Cl)cc1Cc1ccccc1`: the outcome was inactive.
As for `O=S(=O)(O)C(F)(F)C(F)(F)C(F)(F)C(F)(F)C(F)(F)C(F)(F)C(F)(F)C(F)(F)F`, the AC50 was 26.7 µM (active) [middle of 4 runs].
Turning to `O=C(O)C(F)(F)C(F)(F)C(F)(F)C(F)(F)C(F)(F)C(F)(F)C(F)(F)F`, the result was inactive.

The target in another assay is human AKT serine/threonine Kinase 1 (AKT1), AKT1 (gene 207) (UniProt P31749). Briefly: NVS_ENZ_hAKT1: NovaScreen (NVS) Enzymatic Assay for human AKT serine/threonine Kinase 1 (AKT1) (AID 2283138). In a few lines:
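Fluorescence and mobility-shift readout of kinase activity, taken 1 h post-dosing in a cell-free format with recombinant protein. Primary screen at 25 uM in duplicate; hits (e.g. 30% inhibition) retested in concentration series topping at 50 uM.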
Turning to `COC(=O)c1ccccc1CS(=O)(=O)NC(=O)Nc1nc(OC)cc(OC)n1`, the molecule was classed as inactive.
Consider `Oc1ccc(Cl)cc1Cc1ccccc1`, for which the call was inactive.
In the case of `COC(=O)c1ccccc1S(=O)(=O)NC(=O)N(C)c1nc(C)nc(OC)n1`, the call was inactive.
The same measure, in the same setting: the result for `N#Cc1c(Cl)c(Cl)c(Cl)c(C#N)c1Cl` reads “inactive”.
For the molecule `O=S(=O)(O)C(F)(F)C(F)(F)C(F)(F)C(F)(F)C(F)(F)C(F)(F)C(F)(F)C(F)(F)F`, the AC50 is 46.7 µM (active).
On to `CNC(=O)CSP(=S)(OC)OC`, for which the result was inactive.

The next assay has as its target Caspase-3 (Homo sapiens) (UniProt P42574). Briefly: NVS_ENZ_hCASP3: NovaScreen (NVS) Enzymatic Assay for human Caspase 3 (CASP3) (AID 2283139). Put shortly:
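Single-concentration screening at 25 uM in duplicate, with concentration-response follow-up to a 50 uM maximum for chemicals passing the threshold. Caspase-3 (human, E. coli-expressed) activity was read as substrate fluorescence after 1 h, with loss of signal relative to DMSO.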
Take `O=C1c2ccccc2C(=O)N1SC(Cl)(Cl)Cl`: the call was inactive.
With `CCOC1Oc2ccc(OS(C)(=O)=O)cc2C1(C)C` (centres undefined), the call was inactive.
For the molecule `C[C@H]1[C@H](c2ccc(Cl)cc2)SC(=O)N1C(=O)NC1CCCCC1`, the result was inactive.

The next assay has as its target human Beta-secretase (BACE), BACE1 (gene 23621) (UniProt P56817). Nature of the assay: NVS_ENZ_hBACE: NovaScreen (NVS) Enzymatic Assay for human Beta-secretase (BACE) (AID 2283140).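 Also: hits are inhibitors that reduce fluorescent substrate signal versus DMSO.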 Put shortly: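 SF9-expressed enzyme, cell-free; fluorescent substrate readout after 1 h. Screened at 25 uM single concentration, duplicate; hits retested in concentration series. Activity relative to DMSO baseline, loss-of-signal.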
For the molecule `Oc1ccc(Cl)cc1Cc1ccccc1`, the AC50 was 18.9 µM (active) [middle of 6 runs].
For the molecule `CCC(C)(C)C(=O)OC1=C(c2ccc(Cl)cc2Cl)C(=O)OC12CCCCC2`, the AC50 is 17.6 µM (active).
In the case of `Oc1cc(Cl)ccc1Oc1ccc(Cl)cc1Cl`, the concentration at half-maximal activity (AC50) is 25.5 µM (active) and 28.2 µM (active) and 7.92 µM (active); the molecule was called inactive.
As for `O=C(Nc1ccccc1)Nc1cnns1`, the AC50 was 10.7 µM (active).
For the molecule `CC1(C)C(C=C(Cl)Cl)C1C(=O)OC(C#N)c1ccc(F)c(Oc2ccccc2)c1` (centres undefined), the AC50 was 3.31 µM (active).
As to `O=S(=O)(O)C(F)(F)C(F)(F)C(F)(F)C(F)(F)C(F)(F)C(F)(F)C(F)(F)C(F)(F)F`, the AC50 was 2.29 µM (active) and 2.36 µM (active) and 8.91 µM (active).
Consider `O=C(O)C(F)(F)C(F)(F)C(F)(F)C(F)(F)C(F)(F)C(F)(F)C(F)(F)F`, for which the AC50 is 3.58 µM (active) and 1.2 µM (active).
